# Sampled rows, rich in hits. Any-hit rate of the full collection: about 5.7%.
# FAS-TE inh: FAS thioesterase (human) inhibition; P49327; recombinant FAS-TE, OMFH fluorogenic substrate, fluorescence endpoint; inhibition, % at 15 µM; 360,000 tested, 0.67% active; AID 602261;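 active = compounds whose normalised, plate-corrected inhibition of enzyme fluorescence in the single-dose primary screen is 50% or more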;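 note: 0% = DMSO with enzyme and 100% = substrate without enzyme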
# Myeloid diff MLP: compounds promoting myeloid differentiation. ER-HoxA9 myeloid progenitors, lysozyme-GFP differentiation, flow cytometry. calls only at 10 µM. 360,000 tested, 1% active;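 active = normalized GFP-positive differentiation at or above the plate's own cutoff, the solvent-only control mean plus 3 SD; inconclusive = no clear call, values can overlap the other calls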;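 note: cells exposed to compound for four days before flow analysis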
# NR3A LBD binder: modulators (binders) of human NR3A ligand-binding domain; Tm shift relative to glycine control, % at 25 µM; 340,000 tested, 2.5% active; AID 1259313; NR3A LBD differential scanning fluorimetry, Tm shift; 0% = protein alone, 100% = glycine-bound protein;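 active = melting temperature shift of at least 10% of the positive control shift, at one fixed dose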
# MPTP block: permeability transition pore inhibition; inhibition, % at 10 µM; 360,000 tested, 1.4% active; AID 602449; isolated mouse mitochondria, Ca2+ swelling absorbance, 30 min;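 active = inhibition of 50% or more, scaled per plate between neutral and stimulator controls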;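 note: 0% = DMSO wells given calcium and 100% = 1 mM EGTA wells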
# rCAG RNA binder: r(CAG) repeat RNA binding; TO-PRO-1 dye displacement fluorescence; inhibition, % at 3 µM; 370,000 tested, 1.3% active;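 active = inhibition above the plate cutoff, the mean of all test compounds on that plate plus 3 SD, cut at about 35% in these data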;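 note: 0% = DMSO alone and 100% = 100 µM mitoxantrone as full dye displacement; higher means more dye released from RNA so lower well fluorescence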
# MPTP counter: mitochondrial membrane potential, counter-screen; shares compounds with MPTP block; isolated mitochondria, Rhodamine 123 fluorescence; inhibition, % at 10 µM; 5,000 tested, 78% active; in the data active = inhibition above about 22%;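 note: 0% = DMSO vehicle and 100% = positive control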
# MPTP abs DR: MPTP inhibition, dose response swelling confirmation; IC50, µM; shares compounds with MPTP block; 780 tested, 58% active; isolated mitochondria swelling, absorbance; AID 651561; in the data active = IC50 below about 20 µM
# MPTP cs DR: counter-screen for mitochondrial permeability transition pore inhibitors, dose response. 780 tested, 49% active. IC50, µM. isolated mitochondria counterscreen, fluorescence read-out. shares compounds with MPTP block; in the data active = IC50 below about 80 µM
# Starred values were filed as active, the others as inactive; i = inactive; u = inconclusive; x = no result given.
SMILES,FAS-TE inh,Myeloid diff MLP,NR3A LBD binder,MPTP block,rCAG RNA binder,MPTP counter,others
COc1ccc(OCc2nnc(NC(=O)Nc3ccc(F)cc3)s2)cc1,2,i,-3,74*,24,82*,
O=C(NC1CCCCN(Cc2cccc(Cl)c2)C1=O)c1cccc2nsnc12 (centres undefined),x,x,x,x,-1,x,
CC(=O)c1cccc(Nc2nc(-c3cccc([N+](=O)[O-])c3)cs2)c1,4,i,20*,94*,12,76*,
O=C(Nc1ccc(Cl)cc1)Nc1ccc(N2CCCC2)c(S(=O)(=O)Nc2ccccc2Cl)c1,31,i,32*,98*,33,48*,
Cc1cc(C)cc(NC(=O)Nc2ccccc2N2CCCCC2)c1,9,i,2,63*,0,61*,
Cc1ccc(NN2C(=O)C=C(c3ccc(Cl)cc3)C2=O)cc1,-7,i,5,0,11,x,
CC(Nc1ncnc2ccccc12)c1ccccc1 (centres undefined),-2,i,0,96*,-2,83*,
COC(=O)[C@]12C[C@H](CC(=O)N3CCSCC3)C(=O)N(CCC3=CCCCC3)C1=C[C@H](C1CCCC1)O[C@@H]2C,x,x,x,x,3,x,
FC(F)(F)Oc1ccc(NC(=S)Nc2ccc(OC(F)(F)F)cc2)cc1,8,i,5,95*,3,71*,
CCOc1ccc(CSCCNC(=S)Nc2ccccc2)cc1,14,i,-5,46,-3,x,
O=C(Nc1cc(Cl)cc(Cl)c1)c1coc(=O)c(Br)c1,7,i,4,81*,3,87*,
CCN(C(=O)c1ccc2c(=O)n3c(nc2c1)CCCCC3)c1ccc(F)cc1,1,i,-3,-1,-6,x,
CN1CCC(NC(=O)Nc2ccc(Br)cc2)CC1,-3,i,-2,67*,4,83*,
COCCn1c(N)c(C(=O)NCC2CCCO2)c2nc3ccccc3nc21 (centres undefined),-6,i,1,-2,-2,x,
O=[N+]([O-])c1ccccc1/C=C/C1Nc2cccc3cccc(c23)N1,x,x,x,x,22,x,
CSc1ccccc1NC(=S)Nc1cccc(C(F)(F)F)c1,5,u,-4,94*,-1,92*,
O=C(NC1CC1)c1sc2ccccc2c1Cl,-3,i,3,-3,0,x,
COC(=O)C1=C(C)N(Cc2ccccc2C(F)(F)F)C(=NCc2ccc(C(F)(F)F)cc2)NC1c1ccccc1 (centres undefined),x,x,x,x,2,x,
O=C1CCC(=O)N1c1nc2n(n1)C(c1ccccc1)C=C(c1ccc(Br)cc1)N2 (centres undefined),-5,i,0,0,1,x,
CCN(CC)c1ccc2cc(-c3nc4ccccc4n3C)c(=O)oc2c1,-21,u,2,-1,-22,x,
O=S1(=O)N[C@@H](Cc2ccccc2)COc2cccc(N3CCCCC3)c21,x,x,x,x,1,x,
CC(=O)Nc1nc(-c2ccc(Cl)cc2)ns1,2,i,-6,88*,7,60*,
Cc1c(C(=O)N/N=C/c2ccccc2)[nH]c2ccc(Cl)cc12,0,i,30*,87*,15,89*,
Cc1[nH]nc(-c2ccc(O)cc2O)c1Oc1ccccc1,-126,i,32*,56*,5,58*,
